# The source made the active and inactive calls.
# Columns and labels:
# [1] = binders of probe aFSTL3 on microarray, primary screen, stem cell growth factor project, biochemical, small-molecule microarray, fluorescence 635/667 (AID 1064); details: higher = more signal;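 further: measures binding of the biotinylated anti-FSTL3 antibody to printed compounds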
# [2] = binders from COS7 lysate, DM2A8 probe, primary screen, torsin A project, cell lysate, small-molecule microarray, fluorescence 635/667 (AID 1065); details: higher = more signal, COS7 lysate expressing mutant human TOR1A
# [3] = binders of probe aFGF2 on microarray, primary screen, stem cell growth factor project, biochemical, small-molecule microarray, fluorescence 635/667 (AID 1067); details: higher = more signal;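 further: measures binding of biotinylated aFGF2 protein to printed compounds on slides; z-score merges feature fluorescence and signal-to-noise across triplicate slides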
# [4] = binders of probe aFGF10 on microarray, primary screen, stem cell growth factor project, biochemical, small-molecule microarray, fluorescence 635/667 (AID 1071); details: higher = more signal;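 further: score merges 667 nm spot intensity and signal to noise from triplicate slides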
# [5] = target: Neurogenic locus notch homolog protein 2 (Homo sapiens) (UniProt Q04721); assay: Notch2 binders on small-molecule microarrays, primary screen, biochemical, small-molecule microarray, 635 nm fluorescence, stem cell growth factors (AID 1073); details: Notch2 binding, higher = more signal
# [6] = target: Pro-neuregulin-1, membrane-bound isoform (Homo sapiens) (UniProt Q02297); assay: NRG1 binders on small-molecule microarrays, primary screen, psychiatric disease protein project, biochemical, small-molecule microarray, fluorescence 635/667 (AID 1075); details: NRG1 binding, 635 nm fluorescence, higher = more signal;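 further: score combines 667 nm spot fluorescence with signal to noise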
# [7] = test system: Neuregulin-1 EGF-like domain; assay: binders of neuregulin-1 EGF-like domain, primary screen, biochemical, small-molecule microarray, 635 nm fluorescence (AID 1081); details: small-molecule microarray binding, higher = more signal;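 further: binding of the protein to compounds printed on small-molecule microarray slides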
# [8] = FRG1 promoter luciferase signal modulators, primary screen, FRG1 inhibition for FSHD, cell-based, C2C12 myotubes, firefly/Renilla luciferase, luminescence (AID 1084); details: higher = more signal, called active from +8 up or from −8 down
# [9] = binders of probe aFST on microarray, primary screen, stem cell growth factor project, biochemical, small-molecule microarray, fluorescence 635/667 (AID 1086); details: higher = more signal;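 further: score merges 667 nm fluorescence with signal-to-noise of each printed compound spot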
# [10] = binders of probe aHhip on microarray, primary screen, stem cell growth factor project, biochemical, small-molecule microarray, fluorescence 635/667 (AID 1087); details: higher = more signal;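 further: score merges spot fluorescence at 667nm with spot signal to noise ratio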
# [11] = test system: PRMT1 (protein arginine N-methyltransferase 1); assay: PRMT1 binders on small-molecule microarrays, primary screen, biochemical, small-molecule microarray, 635 nm fluorescence (AID 1088); details: small-molecule microarray binding, higher = more signal;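 further: binding of Prmt1 protein to compounds spotted on small-molecule microarray slides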
# [12] = yeast growth modulation, basal conditions, primary screen, YJM789 clinical isolate, OD600, 24 h (AID 1089);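 further: growth of clinical yeast isolate S. cerevisiae YJM 789 seeded 1000 cells per well; test concentration not given here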; details: S. cerevisiae YJM789 growth, higher = more signal, called active from +8 up or from −8 down
# [13] = fission yeast growth modulation, primary screen, strain 972, OD600, 24 h, no modulator (AID 1090);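 further: basal condition with compound alone and no growth modifier present; test concentration not given here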; details: S. pombe 972 growth, higher = more signal, called active from +8 up or from −8 down
# [14] = S. cerevisiae growth modulation with rapamycin, primary screen, strain BY4716, OD600, 96 h (AID 1091); details: higher = more signal, called active from +8 up or from −8 down; further: test concentration not given here
# [15] = target: Torsin-1A-interacting protein 2 (Homo sapiens) (UniProt Q8NFQ8); assay: LULL1 binders on small-molecule microarray, primary screen, cell lysate, human LULL1 lysate, 635/667 nm fluorescence (AID 1092); details: hLULL1 lysate binding, 635 nm fluorescence, higher = more signal;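 further: probe is lysate of COS7 cells overexpressing human LULL1; score merges per-feature 667 nm fluorescence with signal-to-noise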
# [16] = E. coli growth modulation, two-sided OD650, primary screen, E. coli filamentation project, strain DRC41, 24 h (AID 1093); details: OD650, 24 h, higher = more signal, called active from +8 up or from −8 down;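 further: MC1000 strain lacking acrAB efflux and sulA so SOS filamentation is blocked; test concentration not given here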
# [17] = small-molecule microarray binders of probe aLefty2, primary screen, biochemical, biotinylated probe, 635/667 nm fluorescence (AID 1094); details: higher = more signal;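 further: score merges spot fluorescence near 667 nm with spot signal-to-noise ratio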
# [18] = test system: Noggin (protein binding on small-molecule microarray); assay: Noggin binders on small-molecule microarray, primary screen, biochemical, 635/667 nm fluorescence (AID 1095); details: 635 nm fluorescence, higher = more signal;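 further: score merges 667 nm feature fluorescence with signal to noise over triplicate slides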
# [19] = target: Neurogenic locus notch homolog protein 3 (Homo sapiens) (UniProt Q9UM47); assay: NOTCH3 binders on small-molecule microarray, primary screen, biochemical, 635/667 nm fluorescence (AID 1096); details: NOTCH3 binding, 635 nm fluorescence, higher = more signal
# [20] = small-molecule microarray binders of probe aEGFR, primary screen, biochemical, biotinylated probe, 635/667 nm fluorescence (AID 1097); details: higher = more signal;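 further: probe is a biotinylated anti-EGFR antibody binding compounds printed on slides; score combines fluorescence near 667 nm and signal to noise of each spot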
# Neurogenic locus notch homolog protein 2 (Homo sapiens), sequence (Q04721 whole entry, looked up, canonical isoform): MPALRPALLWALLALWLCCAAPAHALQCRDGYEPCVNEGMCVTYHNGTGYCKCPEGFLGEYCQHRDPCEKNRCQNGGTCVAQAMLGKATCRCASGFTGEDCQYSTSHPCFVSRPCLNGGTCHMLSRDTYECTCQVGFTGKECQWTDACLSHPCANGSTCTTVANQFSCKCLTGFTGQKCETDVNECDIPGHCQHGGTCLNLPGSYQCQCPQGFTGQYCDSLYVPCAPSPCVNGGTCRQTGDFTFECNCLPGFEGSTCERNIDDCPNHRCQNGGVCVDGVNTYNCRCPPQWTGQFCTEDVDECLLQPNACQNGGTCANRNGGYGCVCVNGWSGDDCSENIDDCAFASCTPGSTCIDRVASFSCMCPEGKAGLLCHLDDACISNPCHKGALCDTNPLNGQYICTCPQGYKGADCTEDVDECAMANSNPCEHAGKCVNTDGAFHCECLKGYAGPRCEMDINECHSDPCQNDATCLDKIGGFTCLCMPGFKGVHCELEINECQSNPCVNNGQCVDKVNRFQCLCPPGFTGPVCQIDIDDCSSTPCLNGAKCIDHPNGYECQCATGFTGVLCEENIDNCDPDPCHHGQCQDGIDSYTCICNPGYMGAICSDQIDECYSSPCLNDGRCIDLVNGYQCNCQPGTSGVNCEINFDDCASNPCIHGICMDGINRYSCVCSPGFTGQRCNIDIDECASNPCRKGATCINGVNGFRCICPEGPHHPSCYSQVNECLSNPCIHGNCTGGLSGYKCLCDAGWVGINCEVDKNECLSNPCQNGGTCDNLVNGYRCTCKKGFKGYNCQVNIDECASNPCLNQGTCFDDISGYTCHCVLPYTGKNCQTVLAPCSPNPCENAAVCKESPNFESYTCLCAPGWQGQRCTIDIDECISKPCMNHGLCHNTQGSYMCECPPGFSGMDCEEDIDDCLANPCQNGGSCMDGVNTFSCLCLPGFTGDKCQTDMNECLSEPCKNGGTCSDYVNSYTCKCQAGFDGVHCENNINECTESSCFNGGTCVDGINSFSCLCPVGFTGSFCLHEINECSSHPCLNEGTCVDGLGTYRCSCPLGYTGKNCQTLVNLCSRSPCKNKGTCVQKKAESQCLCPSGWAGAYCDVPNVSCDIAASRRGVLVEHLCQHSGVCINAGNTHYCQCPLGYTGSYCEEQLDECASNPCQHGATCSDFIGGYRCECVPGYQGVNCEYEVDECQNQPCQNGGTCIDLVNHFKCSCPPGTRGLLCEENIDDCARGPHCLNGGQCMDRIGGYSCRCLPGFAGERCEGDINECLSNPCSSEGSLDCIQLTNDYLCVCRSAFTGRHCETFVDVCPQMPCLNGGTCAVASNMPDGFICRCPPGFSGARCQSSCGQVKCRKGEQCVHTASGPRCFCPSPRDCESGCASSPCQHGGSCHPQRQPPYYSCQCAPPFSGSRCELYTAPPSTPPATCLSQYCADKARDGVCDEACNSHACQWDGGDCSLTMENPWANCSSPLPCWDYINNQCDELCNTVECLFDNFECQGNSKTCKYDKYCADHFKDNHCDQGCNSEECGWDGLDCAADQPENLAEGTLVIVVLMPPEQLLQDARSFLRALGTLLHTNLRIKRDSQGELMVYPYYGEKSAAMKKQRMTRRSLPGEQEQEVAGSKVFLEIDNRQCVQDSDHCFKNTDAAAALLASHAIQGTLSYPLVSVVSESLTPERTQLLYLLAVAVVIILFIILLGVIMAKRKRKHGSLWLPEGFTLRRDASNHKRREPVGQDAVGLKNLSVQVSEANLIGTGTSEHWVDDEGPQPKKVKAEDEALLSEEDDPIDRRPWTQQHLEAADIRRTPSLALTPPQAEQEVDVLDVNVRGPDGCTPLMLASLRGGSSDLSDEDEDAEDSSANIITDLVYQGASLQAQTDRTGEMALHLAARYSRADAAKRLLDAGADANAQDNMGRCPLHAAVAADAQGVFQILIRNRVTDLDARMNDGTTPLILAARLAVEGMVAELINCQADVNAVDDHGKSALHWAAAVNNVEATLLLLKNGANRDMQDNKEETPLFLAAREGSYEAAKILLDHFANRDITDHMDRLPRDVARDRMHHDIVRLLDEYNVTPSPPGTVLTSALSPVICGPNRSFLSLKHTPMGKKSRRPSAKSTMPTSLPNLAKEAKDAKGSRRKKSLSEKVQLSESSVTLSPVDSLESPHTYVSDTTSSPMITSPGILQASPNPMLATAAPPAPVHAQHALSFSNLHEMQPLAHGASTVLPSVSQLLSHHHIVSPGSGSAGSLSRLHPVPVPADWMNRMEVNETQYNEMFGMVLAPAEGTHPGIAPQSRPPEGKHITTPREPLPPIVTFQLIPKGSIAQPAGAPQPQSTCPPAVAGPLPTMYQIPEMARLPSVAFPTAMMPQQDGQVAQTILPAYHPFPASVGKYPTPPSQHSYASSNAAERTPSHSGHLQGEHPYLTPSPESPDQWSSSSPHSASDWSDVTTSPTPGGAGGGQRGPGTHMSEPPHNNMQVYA
# Torsin-1A-interacting protein 2 (Homo sapiens), sequence (Q8NFQ8 whole entry, looked up): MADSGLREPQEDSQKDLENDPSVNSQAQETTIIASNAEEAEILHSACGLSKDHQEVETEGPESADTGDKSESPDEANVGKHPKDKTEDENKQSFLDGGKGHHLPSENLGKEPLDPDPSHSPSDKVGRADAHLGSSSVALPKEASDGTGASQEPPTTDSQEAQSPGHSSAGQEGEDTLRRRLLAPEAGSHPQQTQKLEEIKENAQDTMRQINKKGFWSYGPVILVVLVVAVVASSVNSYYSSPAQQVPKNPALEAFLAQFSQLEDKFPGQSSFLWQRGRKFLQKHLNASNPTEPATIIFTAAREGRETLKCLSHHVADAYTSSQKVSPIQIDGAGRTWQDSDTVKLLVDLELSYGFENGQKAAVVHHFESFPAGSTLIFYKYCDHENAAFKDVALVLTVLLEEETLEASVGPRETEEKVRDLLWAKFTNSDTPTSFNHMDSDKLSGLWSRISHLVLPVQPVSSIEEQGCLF
# Pro-neuregulin-1, membrane-bound isoform (Homo sapiens), sequence (Q02297 whole entry, looked up, the tested form may be a part, canonical isoform): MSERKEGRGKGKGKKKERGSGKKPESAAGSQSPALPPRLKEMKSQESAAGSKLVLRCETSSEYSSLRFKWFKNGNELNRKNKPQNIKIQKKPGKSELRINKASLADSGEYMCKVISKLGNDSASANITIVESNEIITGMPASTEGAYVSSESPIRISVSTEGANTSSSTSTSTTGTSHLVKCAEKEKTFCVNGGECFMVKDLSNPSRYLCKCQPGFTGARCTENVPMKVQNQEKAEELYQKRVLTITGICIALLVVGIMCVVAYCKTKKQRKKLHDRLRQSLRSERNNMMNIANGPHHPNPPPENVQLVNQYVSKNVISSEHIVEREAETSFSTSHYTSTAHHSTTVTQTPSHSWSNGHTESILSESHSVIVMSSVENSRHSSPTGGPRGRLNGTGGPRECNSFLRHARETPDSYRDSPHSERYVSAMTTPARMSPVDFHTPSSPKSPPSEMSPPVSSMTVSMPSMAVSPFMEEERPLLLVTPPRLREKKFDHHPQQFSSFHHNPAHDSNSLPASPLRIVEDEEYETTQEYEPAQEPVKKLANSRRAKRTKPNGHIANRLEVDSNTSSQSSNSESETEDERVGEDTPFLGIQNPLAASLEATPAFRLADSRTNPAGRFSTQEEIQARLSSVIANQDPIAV
compound,measurement,setting,value
[N-]=[N+]=NCc1ccccc1C[C@]1(C(=O)N2CCOCC2)COC(c2ccc(OCCCO)cc2)=N1,composite z-score,[1],0.518
same,composite z-score,[2],0.456
same,composite z-score,[3],0.083
same,composite z-score,[4],0.973
same,composite z-score,[5],0.626
same,composite z-score,[6],1.02
same,composite z-score,[7],1.24
same,z-score,[8],-2.87 (inactive)
same,composite z-score,[9],0.73
same,composite z-score,[10],-0.0237
same,composite z-score,[11],1.5
same,z-score,[12],-0.486 (inactive)
same,z-score,[13],-5.38 (inactive)
same,z-score,[14],32.4 (active)
same,composite z-score,[15],2.39
same,z-score,[16],3.3 (inactive)
same,composite z-score,[17],0.273
same,composite z-score,[18],-0.296
same,composite z-score,[19],0.364
same,composite z-score,[20],0.0706
O=C1C2C=CC(C(O)c3cccc(O)c3)N(Nc3ccccc3)C2C(=O)N1c1ccccc1 (stereo not given),composite z-score,[1],-0.0667
same,composite z-score,[2],-0.73
same,composite z-score,[3],-0.0901
same,composite z-score,[4],0.212
same,composite z-score,[5],1.08
same,composite z-score,[6],0.977
same,composite z-score,[7],1.11
same,z-score,[8],1.23 (inactive)
same,composite z-score,[9],0.35
same,composite z-score,[10],-0.0003
same,composite z-score,[11],-0.413
same,z-score,[12],0.629 (inactive)
same,z-score,[13],-0.581 (inactive)
same,z-score,[14],0.299 (inactive)
same,composite z-score,[15],2.92
same,z-score,[16],-0.542 (inactive)
same,composite z-score,[17],0.005
same,composite z-score,[18],-0.525
same,composite z-score,[19],0.535
same,composite z-score,[20],-0.0416
CCCNC(=O)[C@@]1(Sc2ccc(C)cc2)CC(=O)N(C2CCCCC2)[C@@H]1c1ccc(CO)cc1I,composite z-score,[1],0.152
same,composite z-score,[2],0.481
same,composite z-score,[3],-0.0788
same,composite z-score,[4],0.182
same,composite z-score,[5],0.517
same,composite z-score,[6],0.772
same,composite z-score,[7],1.25
same,z-score,[8],-3.57 (inactive)
same,composite z-score,[9],-0.0962
same,composite z-score,[10],-0.383
same,composite z-score,[11],1.56
same,z-score,[12],-1.2 (inactive)
same,z-score,[13],0.554 (inactive)
same,z-score,[14],-0.133 (inactive)
same,composite z-score,[15],2.44
same,z-score,[16],0.19 (inactive)
same,composite z-score,[17],-0.273
same,composite z-score,[18],-0.447
same,composite z-score,[19],0.298
same,composite z-score,[20],-0.0643
COCCCNC(=O)[C@@H]1c2ccccc2C(=O)N(C2Cc3ccccc3C2)[C@H]1c1ccc(CO)cc1,composite z-score,[1],-0.0989
same,composite z-score,[2],0.703
same,composite z-score,[3],-0.151
same,composite z-score,[4],0.0338
same,composite z-score,[5],-0.0746
same,composite z-score,[6],0.209
same,composite z-score,[7],1.4
same,z-score,[8],0.0504 (inactive)
same,composite z-score,[9],0.506
same,composite z-score,[10],-0.137
same,composite z-score,[11],1.17
same,z-score,[12],0.0011 (inactive)
same,z-score,[13],-0.471 (inactive)
same,z-score,[14],-0.559 (inactive)
same,composite z-score,[15],1.74
same,z-score,[16],0.935 (inactive)
same,composite z-score,[17],-0.0237
same,composite z-score,[18],0.163
same,composite z-score,[19],-0.0847
same,composite z-score,[20],-0.0549
CCCCCN1CC=CC23O[C@@H]4C=CCOC(=O)[C@@H]4[C@H]2C(=O)N(CCO)[C@@H]3C1=O (stereo not given in full),composite z-score,[1],0.388
same,composite z-score,[2],0.483
same,composite z-score,[3],-0.177
same,composite z-score,[4],0.162
same,composite z-score,[5],-1.27
same,composite z-score,[6],1.6
same,composite z-score,[7],1.48
same,z-score,[8],-0.0097 (inactive)
same,composite z-score,[9],-0.455
same,composite z-score,[10],-0.199
same,composite z-score,[11],0.487
same,z-score,[12],0.15 (inactive)
same,z-score,[13],-0.178 (inactive)
same,z-score,[14],-0.175 (inactive)
same,composite z-score,[15],2.35
same,z-score,[16],-0.229 (inactive)
same,composite z-score,[17],-0.244
same,composite z-score,[18],-1.25
same,composite z-score,[19],-0.195
same,composite z-score,[20],-0.235
C=CCNC(=O)[C@@H]1[C@H]2C(=O)O[C@H](c3ccccc3)[C@H](c3ccccc3)N2[C@H](c2ccc(O)cc2)[C@@]12C(=O)Nc1ccc(C#CCC(C(=O)OC)C(=O)OC)cc12,composite z-score,[1],-0.174
same,composite z-score,[2],0.198
same,composite z-score,[3],-0.18
same,composite z-score,[4],0.163
same,composite z-score,[5],0.162
same,composite z-score,[6],0.749
same,composite z-score,[7],0.95
same,z-score,[8],1.03 (inactive)
same,composite z-score,[9],0.249
same,composite z-score,[10],0.0623
same,composite z-score,[11],1.55
same,z-score,[12],1.66 (inactive)
same,z-score,[13],0.918 (inactive)
same,z-score,[14],1.12 (inactive)
same,composite z-score,[15],2.32
same,z-score,[16],-0.311 (inactive)
same,composite z-score,[17],0.0539
same,composite z-score,[18],0.482
same,composite z-score,[19],0.387
same,composite z-score,[20],-0.187
COC(=O)[C@@]1(Cc2ccc(OC)cc2)[C@H]2c3cc(C(=O)N4CCCC4)n(Cc4cc(C)n(C)n4)c3C[C@H]2CN1C(=O)c1ccccc1,composite z-score,[1],0.404
same,composite z-score,[2],0.0011
same,composite z-score,[3],0.37
same,composite z-score,[4],1.3
same,composite z-score,[5],1.76
same,composite z-score,[6],2.16
same,composite z-score,[7],1.33
same,z-score,[8],0.301 (inactive)
same,composite z-score,[9],0.821
same,composite z-score,[10],2.67
same,composite z-score,[11],0.481
same,z-score,[12],-0.102 (inactive)
same,z-score,[13],1.31 (inactive)
same,z-score,[14],0.202 (inactive)
same,composite z-score,[15],3.85
same,z-score,[16],-0.265 (inactive)
same,composite z-score,[17],0.724
same,composite z-score,[18],-0.513
same,composite z-score,[19],1.04
same,composite z-score,[20],0.701
Nc1cc(Br)ccc1C(=O)O,composite z-score,[1],-0.0861
same,composite z-score,[2],0.0499
same,composite z-score,[3],-0.17
same,composite z-score,[4],0.307
same,composite z-score,[5],0.314
same,composite z-score,[6],0.505
same,composite z-score,[7],0.742
same,z-score,[8],0.0039 (inactive)
same,composite z-score,[9],0.195
same,composite z-score,[10],-0.229
same,composite z-score,[11],0.409
same,z-score,[12],-0.585 (inactive)
same,z-score,[13],-1.64 (inactive)
same,z-score,[14],-0.0096 (inactive)
same,composite z-score,[15],0.568
same,z-score,[16],-1.2 (inactive)
same,composite z-score,[17],-0.0664
same,composite z-score,[18],0.136
same,composite z-score,[19],0.332
same,composite z-score,[20],-0.0961
C=CC[C@H](OC(=O)Nc1ccc(SC)cc1)c1ccc(OCCO)cc1,composite z-score,[1],0.339
same,composite z-score,[2],0.0366
same,composite z-score,[3],-0.107
same,composite z-score,[4],-0.85
same,composite z-score,[5],-1.2
same,composite z-score,[6],0.958
same,composite z-score,[7],1.07
same,z-score,[8],8.37 (active)
same,composite z-score,[9],-0.413
same,composite z-score,[10],-0.0994
same,composite z-score,[11],-0.693
same,z-score,[12],-0.739 (inactive)
same,z-score,[13],-2.94 (inactive)
same,z-score,[14],-0.598 (inactive)
same,composite z-score,[15],0.639
same,z-score,[16],0.951 (inactive)
same,composite z-score,[17],-0.15
same,composite z-score,[18],0.732
same,composite z-score,[19],0.201
same,composite z-score,[20],-0.19
COCCOC(=O)N1C(=O)[C@@]2(c3cc(C#Cc4ccc(OC)cc4)ccc31)[C@H](c1ccc(OCCO)cc1)N1[C@H](c3ccccc3)[C@H](c3ccccc3)OC(=O)[C@H]1[C@@H]2C(=O)Nc1nc2ccccc2s1,composite z-score,[1],-0.118
same,composite z-score,[2],0.247
same,composite z-score,[3],-0.0262
same,composite z-score,[4],0.39
same,composite z-score,[5],1.21
same,composite z-score,[6],0.864
same,composite z-score,[7],0.718
same,z-score,[8],2.99 (inactive)
same,composite z-score,[9],-0.0352
same,composite z-score,[10],0.0695
same,composite z-score,[11],1.14
same,z-score,[12],1.77 (inactive)
same,z-score,[13],1.43 (inactive)
same,z-score,[14],1.96 (inactive)
same,composite z-score,[15],2.2
same,z-score,[16],1.82 (inactive)
same,composite z-score,[17],0.188
same,composite z-score,[18],0.55
same,composite z-score,[19],0.95
same,composite z-score,[20],-0.0437
